High-throughput results (PubChem BioAssay)
The entries come from a sample that favours hits as a whole.
FBPA Giardia inh: Giardia lamblia aldolase inhibition. A8B2U2. purified Giardia FBPA. Potency, µM (top dose mostly 59.6 µM), hits mostly inhibitors. 0.71% of 290,000 active; note: nearly all actives have a fitted effect of over 55% in size
Target sequence (A8B2U2 whole entry, looked up): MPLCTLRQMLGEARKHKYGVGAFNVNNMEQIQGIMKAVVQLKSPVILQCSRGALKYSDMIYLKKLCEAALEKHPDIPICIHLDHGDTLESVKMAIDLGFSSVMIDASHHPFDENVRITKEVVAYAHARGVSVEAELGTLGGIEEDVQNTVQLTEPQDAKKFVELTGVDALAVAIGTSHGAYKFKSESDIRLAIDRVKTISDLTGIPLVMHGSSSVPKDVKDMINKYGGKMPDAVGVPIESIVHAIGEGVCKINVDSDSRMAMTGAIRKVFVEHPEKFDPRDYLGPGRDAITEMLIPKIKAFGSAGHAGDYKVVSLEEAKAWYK
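40 nM FBPA preincubated 10 min at RT with compound (up to 57.5 uM final), then substrate plus GAPDH/TPI/NAD/arsenate coupling and diaphorase/resazurin added. Fluorescence read after 20 min at RT, 525/598 nm.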
Tb PYK inh: T. brucei pyruvate kinase inhibition; TbPYK enzyme, Kinase-Glo Plus ATP luminescence, 45 min; Potency, µM (series often up to 76.8 µM), usual class: inhibitors; 0.12% of 410,000 active; AID 624173; note: nearly all actives have a fitted effect of over 50% in size
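Screened from lowest to highest concentration, compounds were pinned into TbPYK/substrate mixtures, and ADP (130 uM final) was added. Plates sat at room temperature for 45 min prior to Kinase-Glo Plus detection by luminescence.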
Shiga inhibitor: Shiga toxin inhibition; Vero cells, Shiga toxin protein synthesis inhibition reporter; inhibition, % at 38.7 µM; 9.2% of 290,000 active; in the data active = inhibition mostly above about 28%, no sharp cut-off; inactive = mostly below about 43%
LmPK inh: LmPK (Leishmania mexicana) enzyme inhibition. Q27686. purified LmPK, Kinase-Glo ATP luminescence, 1 h. Potency, µM (highest dose often 57.5 µM), actives largely listed as inhibitors. 0.37% of 290,000 active. AID 1721
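Screened at intermediate enzyme activity to detect both inhibitors and activators: LmPK at 0.1 nM, with a 0.5 nM enzyme column as activation reference. PEP 0.5 mM, ADP 0.1 mM; ATP detected by luminescence after 1 h.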
Cycloheximide cs: counter-screen hit for Shiga toxin inhibitors, cycloheximide; cell reporter, cycloheximide protein synthesis inhibition counterscreen; max response, %; 12% of 300,000 active; AID 2314; in the data active = max response mostly above about 13%, no sharp cut-off; inactive = mostly below about 14%; note: read at 38.3 µM for the half of the compounds with a filed dose
Sm TGR block: S. mansoni TGR enzyme inhibition; Q962Y6; purified TGR, DTNB reduction, TNB absorbance 405 nm; Potency, µM (series often up to 114 µM), usual class: inhibitors; AID 485364; 3% of 360,000 active; note: nearly all actives have a fitted effect of over 60% in size
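First, TGR (20 nM dispensed) and NADPH were mixed with compound. Second, a 15 min room-temperature incubation followed. Third, further NADPH and then DTNB were added to start the reaction. Finally, TNB absorbance was monitored kinetically.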
Hits are given with their value; i = inactive; ? = inconclusive; nt = no result shown; + = active, no number; [ ] = dose if it differs, or a comment. Unless noted, calls come from the whole dose curve; as a rule, active = well fitted curve in the direction sought with a large enough effect; inconclusive = small, poorly fitted or top-dose-only effect, or another doubt; inactive = no such curve, though single readings can be large; an effect the other way counts as inactive or inconclusive.

SMILES	FBPA Giardia inh	Tb PYK inh	Shiga inhibitor	LmPK inh	Cycloheximide cs	Sm TGR block
Cc1ccc(Nc2nc(-c3sc(NC(=O)c4cccc(Cl)c4)nc3C)cs2)cc1	i	nt	i	i	i	i
CN1CCN(C(=O)c2ccc(-c3ccc(F)c(F)c3)c3ccoc23)CC1	nt	i	nt	nt	nt	nt
COc1ccc(C(=O)Oc2ccc(/C=N/Nc3ccc(Cl)c(C(=O)O)c3)cc2OC)cc1	i	i	93	i	21	i
O=C(O)c1cccc(NC(=S)N/N=C/c2ccccc2OCc2ccc(Br)cc2)c1	i	i	i	i	15.9	i
Cc1csc(SCc2nnc(-c3ccccc3Br)o2)n1	i	i	78	i	48	i
COc1ccc(-c2oc3ccccc3c2C(=O)OCc2ccc(O)cc2)cc1	i	i	27.7	i	24.3	i
Cc1ccc(CSc2ccc(-c3ccco3)nn2)cc1	i	i	i	i	i	?
CN1CCN(C(=O)/C=C/c2ccccc2)CC1	i	i	i	i	i	i
CCc1ccc(-n2nc(C)c3c(C(=O)Nc4cc(OC)cc(OC)c4)cc(C)nc32)cc1	nt	i	nt	nt	nt	i
COc1ccc(/C=C/C(=O)Nc2ccc(C)cc2)cc1	nt	i	nt	nt	nt	i
O=C(NN=C1CCCC1)c1ccn[nH]1	i	i	104	i	56	i
CSc1ccc(CCNC(=O)c2c(C)nn(-c3ccc(F)cc3)c2-n2cccc2)cc1	nt	i	nt	nt	nt	i
O=C(/C(=C(\[O-])c1ccccc1)[n+]1ccc2ccccc2c1)c1ccc([N+](=O)[O-])cc1	i	i	i	i	i	i
CCOC(=O)c1ccc2c(c1)nc(-c1ccccn1)n2CC	i	i	107	i	61	i
Cn1cccc1C(=O)N1CCC2(CCN(C(=O)Nc3cccc(F)c3)CC2)CC1	i	i	nt	nt	nt	nt
O=C(C[n+]1cccc(NC(=O)c2ccccc2)c1)c1cccc([N+](=O)[O-])c1	i	i	i	i	i	i
CCCCOc1ccc2ccccc2c1C=O	i	i	i	i	32	i
C[C@H](NC(N)=O)C(=O)Nc1ccc(OCc2ccccc2)cc1	i	i	i	i	59	i
O=C(CN1CCOCC1)Nc1ccc(C2CCCCC2)cc1	i	i	i	i	38.9	i
O=C(NC(=S)Nc1ccc(CN2CCCCC2)cc1)c1cc2ccccc2o1	i	i	i	i	14	i
CCN(C(=O)CCS(=O)(=O)c1ccc2c(c1)CCN2C(C)=O)c1cccc(C(F)(F)F)c1	nt	i	nt	nt	nt	i
Cc1cccc(NC(=O)Nc2ccc(C)cc2Br)c1	i	i	61	i	32	i
CC(C)C(OC(=O)c1ccccc1)c1nccc2ccccc12 (stereo not given)	i	i	86	i	49	i
CC1CC(C)CN(c2ccc([N+](=O)[O-])nc2)C1 (stereo not given)	i	i	i	i	17	i
Cc1cccc(N2CCN(C(=S)c3ccc(-c4ccccc4[N+](=O)[O-])o3)CC2)c1	i	i	i	i	i	i
SMILES	FBPA Giardia inh	Tb PYK inh	Shiga inhibitor	LmPK inh	Cycloheximide cs	Sm TGR block
COc1ccc(NC(=O)CN2C(=O)CCn3nc(-c4cccn4C)cc32)cc1	nt	i	nt	nt	nt	i
O=C(NC1CCCCCCC1O)c1ccccc1 (stereo not given)	nt	i	nt	nt	nt	nt
O=C(Nc1ccccc1)c1ccc(-c2ccc(F)cc2)s1	i	i	88	i	36	nt
COCc1nc(-c2ccc(-c3ccccc3)nc2OC)no1	i	i	156	i	64	i
Cc1c(C(=O)N2CCCC2)oc2c1-c1nn(CC(=O)NC(C)c3ccccc3)cc1CC2 (stereo not given)	nt	i	nt	nt	nt	i
NC(=O)c1ccc(F)cc1	i	i	i	i	i	i
Cn1c(=O)n(-c2ccc(F)c(Cl)c2)c(=O)c2sc3ccccc3c21	nt	i	nt	nt	nt	i
Cc1nnc(N2CCN(c3ccccc3)CC2)c2c1nnn2Cc1ccc(F)cc1	nt	i	nt	nt	nt	i
Cc1ccc(NC(=O)NCc2ccc3[nH]c(C)cc3c2)cc1	i	i	41	i	i	i
CCOC(=O)c1cc2n(n1)C(C(F)(F)F)CC(C)N2 (stereo not given)	i	i	i	i	12	i
Cc1c(/C=N\NC(=O)C2(C)CC2(Cl)Cl)cnn1C (stereo not given)	i	i	i	i	i	i
Cc1cc(C)cc(Nc2cc(C)nc3nc(-c4ccco4)nn23)c1	nt	i	nt	nt	nt	i
CCSc1nc(-c2ccc(Cl)cc2)nc2c1Cc1c(CO)cnc(C)c1O2	nt	i	nt	nt	nt	i
Cc1[nH]c2ccccc2c1SCC(=O)N1CCCc2ccccc21	i	i	i	i	i	i
CCN(CC)S(=O)(=O)c1ccc(/C=C/C(=O)O)cc1	i	i	i	i	i	i
CCN(CC)Cc1cc(C(=O)O)c(C)o1	i	i	53	i	13	i
CCNC(=O)C1(C)CCN(C(=O)c2ccccc2C(F)(F)F)C1 (stereo not given)	nt	i	nt	nt	nt	nt
CSc1c(CC(=O)Nc2ccc(F)cc2)n(Cc2ccccc2)c2ccccc12	i	i	i	i	i	i
COCC(=O)n1nc(-c2ccccc2)nc1NCc1ccccc1	i	i	i	i	25	nt
CN1CC=C(/C=C/c2ccc(-c3ccccc3)cc2)CC1	i	i	84	i	43	i
COc1ccc(CNc2nc(-c3ccccc3)nn2C(=O)c2ccc([N+](=O)[O-])cc2)cc1	i	i	75.3	i	32.2	i
